Only some compounds are listed: those with a hit (about 2% of all), similar ones and a draw of the others.
PAX8 inh HTS – lowers PAX8-driven luciferase in RMG-I cells; hit rate 1.2% among 360,000; RMG-I TPO-luciferase reporter, SteadyGlo, 24 h; inhibition, % at 12.6 µM;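 active = mean replicate inhibition at least 60% with every replicate also reaching 60%; inconclusive = only one of the two criteria is met; inactive = mean below 60% and not all replicates reaching 60%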;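 note: luciferase light reporting Pax8 driven TPO promoter activity; plate controls were median of neutral control wells for no effect and mitoxantrone controls for full effect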
LGR2 inh – Drosophila LGR2 receptor signaling inhibition; HEK293 LGR2, CRE-luciferase, bursicon-stimulated, 4 h; inhibition, % at 9.99 µM; hit rate 0.35% among 380,000;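 active = drop in luminescence signal, shown as inhibition above about 50% in the replicate tests, limit read from the data, passing the limit was not always enough; inconclusive = probably only some replicates passing the limit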;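 note: agonist challenge used bursicon conditioned medium at about half maximal strength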
Shn3 3UTR inh – Schnurri-3 reporter inhibition in Clone20 osteoblasts. inhibition, % at 12.5 µM. Clone20 osteoblast Shn3 3'UTR firefly luciferase, 24 h. hit rate 0.52% among 360,000;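 active = mean inhibition of at least 75% with every replicate also reaching 75%; inconclusive = mean inhibition at least 75% but some replicate below; inactive = mean inhibition below 75%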;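 note: 0% = median of neutral control wells and 100% = pilot-screen positive control compound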
EWS-Fli inh – blocks EWS/Fli oncoprotein-driven transcription; A673 NR0B1-luciferase reporter, viability-normalised; inhibition, % at 12.6 µM; hit rate 0.67% among 350,000; AID 651661;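 active = mean inhibition of at least 50% after viability correction, with every replicate also passing that limit; inconclusive = mean reaches 50% but only one of two replicates passes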;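 note: firefly luciferase signal divided by Alamar Blue viability fluorescence both relative to DMSO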
CF NFkB inh – inhibitors of cystic fibrosis induced NF-kB; KKLEB NF-kB-GFP reporter, PAF-induced, GFP fluorescence overnight; inhibition, % at 5 µM; hit rate 0.86% among 360,000; AID 588850;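 active = at least 50% inhibition at 5 µM, scaled per plate between neutral and stimulator controls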;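 note: PAF is a Pseudomonas aeruginosa culture filtrate used as stimulus; plate controls were PAF-stimulated DMSO wells for no effect and unstimulated DMSO wells for full effect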
KKLEB cytotox – counter-screen for CF NF-kB inhibitors: cytotoxicity; KKLEB CF airway cells viability, ATPlite luminescence, overnight; stronger effect = lower value; cells stimulated with P. aeruginosa culture filtrate; activity change (cytotoxicity), % at 5 µM; hit rate 0.36% among 360,000; AID 602141;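 active = corrected activity change at or below -50% at 5 µM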
Active calls of the source: *; ? = inconclusive; . = no result given.

SMILES	PAX8 inh HTS	LGR2 inh	Shn3 3UTR inh	EWS-Fli inh	CF NFkB inh	KKLEB cytotox
N#C[C@@H]1[C@H](c2ccc(-c3cccc(F)c3)cc2)[C@H](CO)N1S(=O)(=O)c1cccc(F)c1	-6	5	.	9	.	.
CCN(c1nc(N)c(C(=O)N=C(N)N)nc1Cl)C(C)C	107*	-25	15	13	-11	-32
O=C(Nc1ccc(Cl)cc1)Nc1nnc(SCc2ccc(Cl)cc2)s1	-4	-9	-4	4	28	-5
CCOc1ccc(OCC)c(S(=O)(=O)NNC(=O)c2c(C)nc3ccccn23)c1	86*	20	-9	10	2	-6
CC(/C=C1\SC(=O)N(CC(=O)Nc2cccc(O)c2)C1=O)=C\c1ccccc1	.	.	-13	.	-20	9
O=C(O)CCSc1ncnc2sc(-c3ccccc3)cc12	0	12	61	69*	7	-7
Cc1nc2cc(NC(=O)Nc3ccccc3Cl)ccc2n1C	10	51*	2	37	-37	-18
COc1ccc(-n2cc(-c3ccc(C)cc3)[n+]3c2SCC3)cc1	79*	8	79	.	-12	8
C[C@H]1CN([C@@H](C)CO)C(=O)c2cc(C3=CCCCC3)cnc2O[C@H]1CN(C)C(=O)C1CCOCC1	11	-2	.	-1	.	.
COc1ccc(OC)c(Nc2cc(C)nc3ccc(C)cc23)c1	30	6	46	57*	12	-17
CN(CC(=O)Nc1cccc(F)c1)C(=O)Cc1ccsc1	8	-1	-2	-2	-19	7
COc1ccccc1CN1[C@@H]2CN(C(=O)C3CCCCC3)c3ccccc3[C@@H]2[C@@H]1CO	24	-3	.	17	.	.
Cc1ccc(S(=O)(=O)N(C)C[C@@H]2OCCCC[C@@H](C)Oc3ccc(N(C)C)cc3C(=O)N([C@@H](C)CO)C[C@H]2C)cc1	59	-15	.	-3	.	.
COc1cccc(CNC(=O)c2cc3c(c(-c4cccc(-c5ccncc5)c4)n2)[C@H](CCO)N([S@@](=O)C(C)(C)C)C3)c1	28	13	.	20	.	.
CC(C)(C)c1ccc(Cn2c(=N)n(CC(O)c3ccco3)c3ccccc32)cc1 (centres undefined)	.	.	83*	.	25	-22
O=C(CCN1CCCCC1)N[C@@H]1CC[C@H](CCNC(=O)c2cc(Cl)cc(Cl)c2)O[C@@H]1CO	-2	7	.	2	.	.
C[C@H]1CN([C@@H](C)CO)C(=O)Cc2cc(NC(=O)c3ccncc3)ccc2O[C@@H]1CN(C)Cc1ccccc1	-6	-7	.	-1	.	.
CCCNC(=O)N1[C@H](CO)[C@@H](c2ccccc2-c2ccc(OC)cc2)[C@@H]1C#N	-5	9	.	-23	.	.
CCCNC(=O)N[C@H]1CC[C@@H](CCn2cc(C3CC3)nn2)O[C@@H]1CO	-8	10	.	7	.	.
Cc1cccc(-n2ncc3c(N4CCCC4)ncnc32)c1	.	36	11	.	-11	-15
CCOc1ccc(NC(=O)Nc2cccc(C(=O)O)c2)cc1	99*	105*	79	91*	-15	-1
COCC(=O)Nc1ccc2c(c1)C(=O)N(C)[C@H]1CC[C@@H](CC(=O)Nc3cn(C)nc3C)O[C@H]1CO2	1	-12	.	1	.	.
COc1ccc(-c2cnc3c(c2)C(=O)N([C@@H](C)CO)C[C@@H](C)[C@@H](CN(C)C(=O)C2CCOCC2)O3)cc1	6	10	.	-16	.	.
CSc1ccc(S(=O)(=O)N2c3ccccc3CC2C)cc1 (centres undefined)	44	12	9	51*	10	-11
CO[C@H]1CN(C)C(=O)c2ccc(NC(=O)c3ccc(-c4ccccc4)cc3)cc2OC[C@H](C)NC[C@@H]1C	50	4	.	.	.	.
SMILES	PAX8 inh HTS	LGR2 inh	Shn3 3UTR inh	EWS-Fli inh	CF NFkB inh	KKLEB cytotox
Cc1ccc(S(=O)(=O)N(C)C[C@@H]2Oc3ccc(NC(=O)Nc4ccc(F)cc4)cc3CC(=O)N([C@H](C)CO)C[C@@H]2C)cc1	46	3	.	63*	.	.
Cc1noc(C)c1S(=O)(=O)Nc1ccc2c(c1)C(=O)N([C@H](C)CO)C[C@@H](C)[C@@H](CN(C)Cc1ccc(Oc3ccccc3)cc1)O2	.	10	.	67*	.	.
C[C@H](CO)N1C[C@H](C)[C@H](CN(C)Cc2ccc3c(c2)OCO3)Oc2ccc(NC(=O)Nc3ccc(C(F)(F)F)cc3)cc2CC1=O	7	-22	.	15	.	.
COc1cc(/C=C/C(=O)O)ccc1O	.	.	0	-6	-16	1
C[C@@H]1CN([C@@H](C)CO)C(=O)Cc2cc(NS(=O)(=O)c3cccs3)ccc2O[C@H]1CN(C)C(=O)Nc1ccc(F)cc1	8	1	.	4	.	.
Cc1cc(N2C(=O)C=CC2=O)c([N+](=O)[O-])cc1C	.	.	89*	.	66*	-1
COc1ccc(CN2C[C@H](O)COC[C@H]3O[C@@H](CC(=O)NCc4ccncn4)CC[C@@H]32)cc1	4	-12	.	0	.	.
C[C@@H]1CCCCO[C@@H](CN(C)Cc2ccc3c(c2)OCO3)[C@@H](C)CN([C@H](C)CO)C(=O)c2cc(NS(=O)(=O)c3ccc(Cl)cc3)ccc2O1	-17	13	.	-1	.	.
COCC(=O)Nc1ccc2c(c1)C(=O)N(C)C[C@@H](OC)[C@H](C)CN(CC1CC1)[C@@H](C)CO2	3	-14	.	1	.	.
CC(CC(=O)Nc1ccc2c(c1)c(=O)n(C)n2-c1ccccc1)c1ccccc1 (centres undefined)	-6	11	20	56*	38	-13
C[C@H]1CN([C@@H](C)CO)C(=O)c2cc(NS(=O)(=O)c3cn(C)cn3)ccc2O[C@@H]1CN(C)Cc1ccc(C(F)(F)F)cc1	-23	2	.	-3	.	.
CCOC(=O)c1ccc(NC(=O)c2nc(S(=O)(=O)Cc3ccccc3)ncc2Cl)cc1	22	-9	96*	.	95*	-66*
C[C@H](CO)N1C[C@H](C)[C@H](CN(C)Cc2ccc(Oc3ccccc3)cc2)Oc2ccc(NS(=O)(=O)c3ccc(F)cc3)cc2CC1=O	1	-11	.	-5	.	.
O=C(/C=C/c1cccc(C(F)(F)F)c1)Nc1cccc(C(F)(F)F)c1	.	11	47	.	42	2
O=C(Nc1ccccc1)N1CCCCN2[C@H](CO)[C@H](c3ccc(-c4ccccc4F)cc3)[C@H]2C1	-6	-4	.	19	.	.

Screening results deposited in PubChem BioAssay by several laboratories.
